# Assay outcomes deposited in PubChem by The Scripps Research Institute Molecular Screening Center.
# TTR transcr act: TTR transcription activators in neuroblastoma reporter cells, primary screen, cell-based, luminescence, SH-SY5Y, TTR promoter Gaussia luciferase; hit rate 1.3% among 92,000; 100% = recombinant luciferase protein wells; activation, % at 16.7 µM;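 active = activation above the mean of all tested compounds plus 3 SD, cut at about 9.5% in these data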;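 also: cells exposed to compounds for one day before reading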
# TTR inh HuH7: TTR promoter reporter inhibitors in hepatoma cells, counter-screen for TTR transcription activator project, cell-based, luminescence, HuH7 hepatoma. hit rate 4% among 1,100. HuH7 TTR promoter-Gaussia luciferase reporter. shares compounds with TTR transcr act. AID 1117279, 2014. inhibition, % at 16.7 µM;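 active = average inhibition above the solvent-only control wells' mean plus 3 SD, cut at about 15% in these data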;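 also: inhibitors lower well luminescence so higher value means more inhibition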
# TTR act confirm: TTR transcription activators, retest, confirmation, cell-based, luminescence, SH-SY5Y, triplicate; 1,100 tested, under 10 active; SHSY5Y TTR promoter Gaussia luciferase; 100% = purified Lucia enzyme wells, no cells; shares compounds with TTR transcr act; activation, % at 16.7 µM; AID 1117280, 2014;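 active = mean activation above a set limit taken from the earlier primary screen, cut at about 11% in these data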
# A number is an active result; - = inactive. This is one part of a sample in which hits are shown more often than they occur.
SMILES,TTR transcr act,others
COc1ccc(Cl)cc1NC(=O)CS(=O)(=O)c1cccc2nsnc12,-,
CC(C)N1CCCCC(NC(=O)c2ccc(-c3ccccc3)cc2)C1=O (stereo unspecified),-,
CC(C)Oc1ccc(CNC(=S)N/N=C/c2ccc([N+](=O)[O-])cc2)cc1,-,
C/C(=N\Nc1ncc(Br)cn1)c1cccc([N+](=O)[O-])c1,14,TTR inh HuH7=21;TTR act confirm=-
C=CCC1(CC=C)CCCN1C(=O)CC1C(=O)NCCN1Cc1cc(OC)cc(OC)c1 (stereo unspecified),-,
CC(C)(CO)NC12CC3CC(CC(C3)C1)C2,-,
Cc1nc(C)n(C(Oc2ccc(Cl)cc2Cl)C(=O)C(C)(C)C)n1 (stereo unspecified),-,
CCOC(=O)C1CCN(C(=O)CN(c2ccc(Cl)c(C(F)(F)F)c2)S(C)(=O)=O)CC1,-,
O=C1OCC(O)=C1Cc1ccccc1,-,
Cc1ccccc1C(C(=O)NCc1ccco1)N(CC1CCCO1)C(=O)Cn1nnc2ccccc21 (stereo unspecified),12.0,TTR inh HuH7=-;TTR act confirm=-
Cc1ccc(S(=O)(=O)N2CCC(=O)N(CCOCc3ccccc3C)CC2)cc1,-,
O=C1c2ccc(Cl)cc2S(=O)(=O)c2cccc(C(=O)N3CCN(c4ncc(Br)cn4)CC3)c21,-,
COC(=O)c1cc(COC(=O)CNC(=O)c2cccc(C)c2)oc1C,-,
CC(C)NC(=O)N(C)C[C@H]1Oc2cc(Br)ccc2S(=O)(=O)N([C@H](C)CO)C[C@H]1C,-,
Cc1ccccc1NC(=O)N1CCN(C(=O)c2ccco2)CC1,-,
N#Cc1c(Nc2ccc(Cl)cc2)s[nH]c1=O,-,
CCN1CCN(Cc2ccc(NC(=O)c3ccc(C)c(NC(=O)c4nccn4C)c3)cc2C(F)(F)F)CC1,11,TTR inh HuH7=-;TTR act confirm=-
CC(C)CN(C(=O)CCc1ccccc1Cl)c1c(N)n(Cc2ccccc2)c(=O)[nH]c1=O,-,
CCOC(=O)C1CCN(C(=O)CN(c2ccc3c(c2)OCO3)S(C)(=O)=O)CC1,18,TTR inh HuH7=-;TTR act confirm=-
O=C(Cc1ccc(Br)cc1)Nc1ccc(Cl)cc1,-,
CC(=O)c1cccc(NC(=O)N2CCC(NC(=O)c3ccco3)CC2)c1,-,
O=c1cc(O)c2sc(Nc3ccc(Cl)c(F)c3)nc2[nH]1,9.9,TTR inh HuH7=17;TTR act confirm=-
COc1ccc(C(=O)Nc2ccc(C)cc2C(=O)c2ccccc2)c(OC)c1,-,
O=C(CSc1nnc(-c2cccc(F)c2)o1)NC1CCCC1,-,
Cc1cccc(N(Cc2cc3cc(C)ccc3[nH]c2=O)C(=O)c2cccs2)c1,-,
SMILES,TTR transcr act,others
Cc1noc(NC(=O)c2ccccc2C(F)(F)F)c1C#N,12,TTR inh HuH7=-;TTR act confirm=-
Cc1cc(C)n(CC(=O)N/N=C/c2cc(Br)cc([N+](=O)[O-])c2O)n1,-,
O=C1CCCN2N=C(SCC(=O)Nc3ccc([N+](=O)[O-])cc3)SC2=N1,32.1,TTR inh HuH7=-;TTR act confirm=-
O=C(NNc1nc(N2CCOCC2)nc(N2CCOCC2)n1)c1ccccc1,23,TTR inh HuH7=-;TTR act confirm=-
CC(C)C[C@H]1CNC(=S)N1C[C@H]1CCCN1C[C@H](CC(C)C)N1C[C@H](Cc2ccc(O)cc2)N(CC2CCCCCC2)C1=S,25,TTR inh HuH7=-;TTR act confirm=-
O=C(COC(=O)C12CC3CC(CC(Br)(C3)C1)C2)NNC(=O)c1ccccc1,-,
Cc1ccsc1CNC12CC3CC(CC(C3)C1)C2,9.7,TTR inh HuH7=-;TTR act confirm=-
COc1ccccc1N1CCN(C(=O)Cc2ccc(Cl)cc2)CC1,-,
S=C(c1c[nH]c2ccc(Br)cc12)N1CCOCC1,-,
O=C(CN(Cc1ccco1)Cc1cccs1)N1CCN(S(=O)(=O)c2cccc(F)c2)CC1,-,
C=CCn1cc(-c2cccc(Cl)c2)cc(C#N)c1=O,-,
CC(=O)c1sc2c(c1OC(=O)c1ccccc1)c(=O)n(-c1ccccc1)c(=S)n2-c1ccccc1,-,
O=C(CSc1nc2ccccc2s1)Nc1ccc2c(c1)OCO2,-,
O=C1CCN(Cc2ccccc2)C=C1c1ccc(C(F)(F)F)cc1,-,
COCc1nc2sc3c(c2c(=O)[nH]1)CCCC3,-,
CCOC(=O)C1CCN(C(=O)COc2ccc3c(c2)OCO3)CC1,-,
O=C(CCN1C(=O)C2CC=CCC2C1=O)N1CCN(c2ccccn2)CC1 (stereo unspecified),9.7,TTR inh HuH7=-;TTR act confirm=-
CCn1c(SCC(=O)Nc2cccc(OC)c2)nnc1-c1ccc(Cl)cc1,-,
COc1ccc(C(c2nnnn2Cc2ccccc2)N2CCN(C(=O)c3ccco3)CC2)cc1 (stereo unspecified),-,
CC(=O)N1CCN(C(=O)c2ccco2)CC1,-,
O=C1CCCc2c1cc(C(=O)O)c(=O)n2-c1ccccc1,-,
CC(/C=N/NC(=O)Cn1nccc1C)=C\c1ccc(C(C)C)cc1,-,
CN(C)CCCNCCCNC(=O)/C=N/O,-,
O=C(c1ccccc1Oc1ccccc1)N1CCC(Oc2cccnc2)CC1,-,
COc1ccc(NC(=O)Cn2c(=O)n(CC3CCCO3)c(=O)c3ccccc32)c(OC)c1 (stereo unspecified),-,
SMILES,TTR transcr act,others
O=C(COC(=O)/C=C/c1cccc(F)c1)NC1CCCCC1,-,
OCC1OC(n2nnc3ccccc32)C(O)C(O)C1O (stereo unspecified),-,
O=C(NCc1ccc2c(c1)OCO2)c1ccc(CS(=O)Cc2cccc(Cl)c2)o1 (stereo unspecified),-,
COc1ccc(-c2cn3cccnc3n2)cc1NC(=O)C1CCCC1,-,
CCC(C(=O)NC1CCCC1)n1c(-c2ccccn2)nc2ccccc21 (stereo unspecified),-,
CCCCn1nc2cc(C(=O)NCc3ccco3)ccc2c1OCC,-,
CC1CCN(c2ncccc2C(=O)O)CC1,-,
O=C(NN1C(=O)C2C3C=CC(C3)C2C1=O)c1ccccc1 (stereo unspecified),-,
CCOC(=O)C1=C(c2ccccc2)OC(N)=C(C#N)C1c1ccco1 (stereo unspecified),13,TTR inh HuH7=-;TTR act confirm=-
CC1=CC(C)(C)NC(=S)N1c1ccccc1C,-,
Cc1cccc2c(CCNC(=O)c3ccc([N+](=O)[O-])cc3)c[nH]c12,-,
CCC(=O)OCC(=O)Nc1cc(S(=O)(=O)N(C)C)ccc1Cl,-,
Cc1cccc(C(=O)NNC(=O)c2ccccc2[N+](=O)[O-])c1,-,
O=C(OC1CCOC1=O)c1cc(-c2cccc(Br)c2)nc2ccccc12 (stereo unspecified),-,
O=C(Nc1cccc(NC(=O)c2cccs2)c1)c1ccc2c(c1)OCO2,-,
COCCN(CC(=O)Nc1cccc(C)c1C)C(=O)c1ccc(S(=O)(=O)N2CCOCC2)cc1,9.8,TTR inh HuH7=-;TTR act confirm=-
O=C1OC(c2ccc(Br)cc2)=N/C1=C\N1CCCCC1,-,
CC(=NCc1ccccc1)C1=C(O)COC1=O,-,
CC(=O)c1cccc(N(CC(=O)Nc2ccccc2F)S(C)(=O)=O)c1,-,
Cc1ccc(S(=O)(=O)N2CCC[C@H]2C(=O)OCc2cc(=O)oc3cc(C)ccc23)cc1,-,
Cc1oc(-c2ccccc2)nc1CSc1nc2c(c(=O)[nH]1)CCC2,14.0,TTR inh HuH7=-;TTR act confirm=-
CC1SC(c2ccccc2Cl)NC1=O (stereo unspecified),11,TTR inh HuH7=-;TTR act confirm=-
CN1CCC(=O)N([C@H](CC#N)c2ccccc2)CC1,-,
